Drawing on PubChem BioAssay AID2842 (Southern Research Institute, 2010), this text covers inhibition for 87 compounds.

Screen size: about 24,000 compounds; about 1,200 (5%) were called active. Not shown: some 2% with an inconclusive outcome. A selection follows. A number with no mark means an inactive call. How the calls were made is not given here.

The assay can be described thus: Mycobacterium tuberculosis H37Rv growth inhibition, putative kinase inhibitor library, confirmatory dose response (AID 2842).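 Further: bacteria incubated one week before Alamar blue readout; 0% = bacteria only wells and 100% = bacteria with high antibiotic.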 Conditions: M. tuberculosis H37Rv growth inhibition; CC50: measured here: Vero cell cytotoxicity; inhibition: hits give high values.
As to `CCCNC(=O)CSc1nc2c([nH]c3ccccc32)c(=O)n1-c1ccc(OC)c(OC)c1`, the inhibition (usually the change of the read-out against control, counted positive when it falls) was 3.01%. Regarding `COc1ccc(C(=O)c2cn(Cc3cccc(F)c3)c3ccccc3c2=O)cc1`, the inhibition was -1.95%.

For the compound `CC1CCc2c(sc(NC(=O)c3ccc(-c4nc5ccccc5s4)s3)c2C#N)C1` (configuration not stated), the inhibition was 2.71%. Turning to `CCOc1cc(C(=O)Nc2nnc(-c3ccc(C)cc3)s2)cc(OCC)c1OCC`, the inhibition is 12.5%.

`Cc1ccc(C)c(S(=O)(=O)Nc2ccc(C(=O)N3CCOCC3)cc2)c1`: the inhibition is -13.6%. For `CCN(c1ccccc1)S(=O)(=O)c1ccc(C(=O)Nc2nc(-c3ccc(C#N)cc3)cs2)cc1`, the inhibition is -5.78%. `O=C(O)c1cc(-c2ccc(F)cc2)nc2ccccc12`: the inhibition was -3.79%.

Consider `C=CCn1c(=O)c2c(nc(N/N=C/c3ccccc3O)n2C)n(C)c1=O`, for which the inhibition was 69.7%. Take `CCn1c2c(c(=O)[nH]c1=O)C(c1ccc(O)cc1)C1=C(CC(C)(C)CC1=O)N2` (configuration not stated): the inhibition was -10.5%.

For `CCSC1=C(C#N)C(c2ccco2)C(C(=O)Nc2ccccc2OC)=C(C)N1` (configuration not stated), the inhibition was 13.1%.

For the compound `O=C(CSc1cn(Cc2ccccc2Cl)c2ccccc12)Nc1nc2ccccc2s1`, the inhibition was 10.2%. The value for `COC(=O)c1sc2nc(N)c(C#N)c(-c3ccco3)c2c1N` was -11.1%; that for `O=C1NCCc2c(OCC(=O)N3CCCC3)cccc21` was -13.2%; that for `CCN1C(=O)C2(C(C#N)=C(N)Oc3c2oc(CO)cc3=O)c2ccccc21` (configuration not stated) was -2.38%. Consider `O=C(CSc1ccc2nnc(-c3cccnc3)n2n1)Nc1cccc(C(F)(F)F)c1`, for which the inhibition is 2.18%. Then `Cn1c(=O)c2c([nH]c(=S)n2Cc2ccc(F)cc2)n(C)c1=O`, with -5.83%. As to `O=c1/c(=C/c2ccc(Br)cc2)sc2nc(-c3ccncc3)nn12`, the inhibition is -4.93%.

As for `Cc1ccc(S(=O)(=O)CCC(=O)Nc2nc(-c3cccc([N+](=O)[O-])c3)cs2)cc1`, the inhibition was -0.9%. In the case of `CCC(CC)C(=O)Nc1nnc(-c2ccc(Br)cc2)s1`, the inhibition is 5.92%. With `COc1ccc(Cl)c2sc(N3CCN(C(=O)COc4ccccc4)CC3)nc12`, the inhibition was -14.7%. Take `Fc1ccc(-c2nnc(Nc3nc4c(F)cccc4s3)o2)cc1`: the inhibition was 35.7%. For `CSc1cccc2sc(Nc3ccccc3Cl)nc12`, the inhibition was 43.9%. Consider `COc1cccc(N2CC(NC(=O)N3CCN(c4ccc(F)cc4)CC3)CC2=O)c1` (configuration not stated), for which the inhibition is 1.73%.

In the case of `O=C(CN1N=NC2C(=O)N(c3ccc(F)c(F)c3)C(=O)C21)Nc1cccc(F)c1` (configuration not stated), the inhibition was -18.6%.

With `COc1ccc(N2C(=O)/C(=C3/C(=O)N(C)c4ccccc43)SC2=S)c(OC)c1`, the inhibition is -6.83%. As to `NC(=O)N/N=C/c1ccccc1[N+](=O)[O-]`, the inhibition was -0.23%.

Take `Cc1ccc(-n2nnc3c(=O)n(CC(=O)Nc4cccc(F)c4)cnc32)cc1Cl`: the inhibition is 5.52%.

With `O=c1[nH]c(NCCc2ccccc2)nnc1-c1ccccc1`, the inhibition is -9.26%. Consider `O=C(O)/C=C/C(=O)NCc1cn(-c2ccccc2)nc1-c1ccc(Cl)cc1`, for which the inhibition is -11.2%. `Nc1ncnc2c1c1nc3ccccc3nc1n2CCc1ccccc1`: the inhibition is -4.35%. The value for `COC(CNc1ncnc2c1cnn2-c1ccc(C)c(Cl)c1)OC` was 15.5%; that for `CCOc1cccc(/C=N\NC(=O)Cn2cnc3ccccc32)c1O` was -6.32%; that for `Cc1nnc(SCCn2c(N3CCN(Cc4ccccc4)CC3)nc3c2c(=O)[nH]c(=O)n3C)s1` was 4.11%. Turning to `CC(=O)Nc1ccc(NC(=O)NC2CC(=O)N(c3ccc(C)cc3)C2)cc1` (configuration not stated), the inhibition is -0.32%. Regarding `Cc1ccc(C)c(-c2nnc(NC(=O)/C=C/c3ccccc3)o2)c1`, the inhibition is 75.9%. For the compound `Cc1cccc(-c2nnn3c2nc(NCCc2ccc(S(N)(=O)=O)cc2)c2ccccc23)c1`, the inhibition is -2.93%.

Turning to `O=C(NCCO)c1ccc(CSc2nc3ccccc3c(=O)[nH]2)cc1`, the inhibition was -16.4%. Consider `Cn1c(=O)c2c(SCC(=O)Nc3nc4ccccc4s3)nc(-c3ccc(F)cc3)nc2n(C)c1=O`, for which the inhibition is 14.6%. On to `NC(=O)c1nc(-c2cccnc2)nc2c1[nH]c(=O)n2-c1ccc(Cl)c(Cl)c1`, for which the inhibition was 5.29%. As for `CCOC(=O)CNc1ncnc(N)c1[N+](=O)[O-]`, the inhibition was 2.73%.

In the case of `Fc1ccc2nc(Nc3ccc4c(c3)OCCO4)sc2c1`, the inhibition is 72.2%. Take `CC(=O)N1CCc2c(sc(NC(=O)c3ccc4ccccc4c3)c2C#N)C1`: the inhibition was 13.2%. Turning to `CCOC(=O)c1ccc(Nc2nnc3[nH]c(=O)c4c(C)c(C)sc4n23)cc1`, the inhibition was -12.7%.

On to `COc1cc(OC)cc(C(=O)NCCc2cc3ccc(C)cc3[nH]c2=O)c1`, for which the inhibition was -10.9%.

As to `CCOC(=O)N1CCN(C(c2cccnc2)c2c(O)cc(C)n(CCOC)c2=O)CC1` (configuration not stated), the inhibition is 0.85%. On to `COc1ccc(Cl)c2sc(N(Cc3cccnc3)C(=O)c3cccc(S(C)(=O)=O)c3)nc12`, for which the inhibition was -13.3%. With `CC(=O)Nc1ccc(NC(=O)CSc2nnc(CNC(=O)c3ccccc3)o2)cc1`, the inhibition was -8.68%.

With `Cn1c(=O)[nH]c(=O)c2c1nc(N1CCC(Cc3ccccc3)CC1)n2CCSc1nc2ccccc2o1`, the inhibition was 19.9%. On to `Cc1ccc(CSc2nc3c(c(=O)[nH]c(=O)n3C)n2Cc2ccccc2Cl)cc1`, for which the inhibition was -2.78%. Turning to `CC1CCCN(S(=O)(=O)c2ccc(C(=O)Nc3nc4ccc5ccccc5c4s3)cc2)C1` (configuration not stated), the inhibition was 14.8%. Consider `Nn1c(SCC(=O)Nc2ccc(C(F)(F)F)cc2)nncc1=O`, for which the inhibition was -15.7%. As to `O=C(Nc1nc(-c2ccc3c(c2)OCCO3)cs1)c1cccc(Cl)c1`, the inhibition was -0.85%.

Regarding `COc1cc2nc(Nc3cccc(Cl)c3)sc2cc1OC`, the inhibition is 48.6%.

On to `COc1ccc2c(c1)c(=O)c(C(=O)c1ccc(Cl)cc1)cn2CC(=O)Nc1ccc2c(c1)OCO2`, for which the inhibition was -1.76%. The value for `CC(C)c1ccc(OCC(=O)N/N=C/c2ccco2)cc1` was 6.99%; that for `CCOC(=O)c1sc2nc(-c3ccccc3)cc(-c3ccccc3)c2c1N=Cc1cc(I)cc(I)c1O` was -1.26%.

For `O=c1[nH]c(NCc2ccc3c(c2)OCO3)nnc1Cc1ccc(F)cc1`, the inhibition is -0.653%. In the case of `Nc1nc(SCC(=O)Nc2cccc(F)c2)[nH]c(=O)c1NC(=O)c1ccc(F)cc1`, the inhibition is -6.89%. On to `COc1ccc(S(=O)(=O)Nc2cc3c4c(c2)CC(=O)N4CCC3)cc1`, for which the inhibition is 14.8%. For `Nc1nc(SCc2cccc(Cl)c2)[nH]c(=O)c1NC(=O)c1ccc(C(F)(F)F)cc1`, the inhibition is -5.65%. The value for `Cc1ccc(Nc2nc(-c3ccc(S(=O)(=O)N4CCC(Cc5ccccc5)CC4)cc3)cs2)cc1` was -2.1%. In the case of `O=C1NC(=O)C(=Cc2nc(-c3ccc(Cl)cc3)n3ccccc23)C(=O)N1`, the inhibition was 15.3%. Consider `NC(=O)COc1ccc(/C=c2\sc3nc(-c4ccccc4Br)nn3c2=O)cc1`, for which the inhibition is -6.4%. Then `Cc1ccc(NC(=O)c2cnc(SCC(=O)N3CCOCC3)n(C)c2=O)cc1`, with 11.1%; and `COc1ccc(Cl)cc1C(=O)Nc1nnc(-c2ccc(Cl)cc2Cl)s1`, with 0.42%. The value for `CC1CCc2c(C(=O)Nc3ccc(OC(F)(F)F)cc3)csc2C1` (configuration not stated) was 7.32%; that for `CCn1c(SCCc2ccccc2)nc2c1c(=O)[nH]c(=O)n2C` was 16.5%. For the compound `O=C(O)c1ccc(Nc2nc(-c3cccnc3)nc3ccccc23)cc1`, the inhibition is 5.44%. On to `COc1ccc(OC)c(NC(=O)c2cnc3n(c2=O)CCS3)c1`, for which the inhibition is 10.9%.

Turning to `CCOC(=O)c1nn(-c2ccc(F)cc2)c(=O)c2c(NC(=O)C(CC)c3ccccc3)scc12` (configuration not stated), the inhibition is -11.7%. The value for `O=C(Nc1nc(-c2nc3ccccc3s2)cs1)c1ccc2ccccc2c1` was 3.09%; that for `Cc1csc(NC(=O)CSc2nnc(CNC(=O)c3cccc(C(F)(F)F)c3)o2)n1` was -15.1%; that for `COc1cc(C)c(S(=O)(=O)Nc2ccc(-n3c(C)nc4ccccc4c3=O)cc2C)cc1C` was -7.48%. For `O=C(NNc1ncnc2c1cnn2-c1cccc(Cl)c1)c1cccc(Cl)c1`, the inhibition is 85%. For `O=C(CSc1nnc2ccc(-c3cccc([N+](=O)[O-])c3)nn12)NCc1ccco1`, the inhibition is 0.47%. Consider `CS(=O)(=O)c1ccc([N+](=O)[O-])c(NCCCC(=O)O)c1`, for which the inhibition is -6.3%.

For `CCOc1ccccc1NC(=O)CSc1nnc(C)c(=O)n1N`, the inhibition is -13.8%. Consider `O=C(Nc1nnc(-c2cccs2)o1)C(c1ccccc1)c1ccccc1`, for which the inhibition is 9.32%. With `C#CCn1c(=NC(=O)c2cccc([N+](=O)[O-])c2)sc2cccc(F)c21`, the inhibition is 13.5%.

With `CCOC(=O)N1CCc2c(sc(NC(=O)c3ccc(Br)s3)c2-c2nc3ccccc3s2)C1`, the inhibition is 4.21%. For `Cn1c(=O)[nH]c(=O)c2c1nc(SCC(N)=O)n2CC(O)COc1ccc(Cl)cc1` (configuration not stated), the inhibition was -5.17%. The value for `Nc1nc2c(s1)CCCC2` was 16.9%; that for `COC(=O)C(C)Sc1nnc(Cc2cc(=O)[nH]c(=O)[nH]2)n1-c1ccc(Cl)cc1` (configuration not stated) was -6.18%. As to `Cc1ccc(-n2c(=O)[nH]c3c(C(N)=O)nc(-c4ccc(C(C)C)cc4)nc32)cc1C`, the inhibition is -7.6%.

As to `COc1ccc(-n2nc3c(c2NC(=O)Cc2cccs2)CSC3)cc1`, the inhibition was -3.68%.

With `Cc1cccc(NC(=O)C2C(=O)CN(c3ccccc3)C2=O)c1` (configuration not stated), the inhibition was -3.29%. Then `O=C(/C=C/c1ccccc1Cl)Nc1nc(-c2nc3ccccc3s2)cs1`, with -0.67%.
